Test results: the supplement of paper PMC11732987, “Enantioselective OTUD7B fragment discovery through chemoproteomics screening and high-throughput optimisation” (Communications Chemistry, 2025)
A number with no mark means an inactive call.

Compound: ClCC(=O)N1CCCC1=O
Experiment: log2 ratio of Biotin-Ahx-Ub-VS probe labelling (fragment/DMSO); higher = less target engagement (more negative = stronger competition), active = hit call of the paper (q ≤ 0.05, log2 ratio ≤ -1)
Conditions: compound concentration: 200 uM; treatment time: 3 h
Description: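 Competitive ABPP in HEK293T cell lysate. Lysates were treated with each chloroacetamide fragment at 200 µM for 3 h, then with Biotin-Ahx-Ub-VS (0.5 µM, 1 h), NeutrAvidin-enriched and analysed by diaPASEF LC-MS/MS. Protein LFQ was median-normalised; average log2 ratio is fragment/DMSO from an unpaired t-test (n=3 treated, n=44 DMSO). Hits: q ≤ 0.05, log2 ratio ≤ -1, unique peptides ≥ 2.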

Sequence of UniProt Q9UPU5 (Q9UPU5 whole entry): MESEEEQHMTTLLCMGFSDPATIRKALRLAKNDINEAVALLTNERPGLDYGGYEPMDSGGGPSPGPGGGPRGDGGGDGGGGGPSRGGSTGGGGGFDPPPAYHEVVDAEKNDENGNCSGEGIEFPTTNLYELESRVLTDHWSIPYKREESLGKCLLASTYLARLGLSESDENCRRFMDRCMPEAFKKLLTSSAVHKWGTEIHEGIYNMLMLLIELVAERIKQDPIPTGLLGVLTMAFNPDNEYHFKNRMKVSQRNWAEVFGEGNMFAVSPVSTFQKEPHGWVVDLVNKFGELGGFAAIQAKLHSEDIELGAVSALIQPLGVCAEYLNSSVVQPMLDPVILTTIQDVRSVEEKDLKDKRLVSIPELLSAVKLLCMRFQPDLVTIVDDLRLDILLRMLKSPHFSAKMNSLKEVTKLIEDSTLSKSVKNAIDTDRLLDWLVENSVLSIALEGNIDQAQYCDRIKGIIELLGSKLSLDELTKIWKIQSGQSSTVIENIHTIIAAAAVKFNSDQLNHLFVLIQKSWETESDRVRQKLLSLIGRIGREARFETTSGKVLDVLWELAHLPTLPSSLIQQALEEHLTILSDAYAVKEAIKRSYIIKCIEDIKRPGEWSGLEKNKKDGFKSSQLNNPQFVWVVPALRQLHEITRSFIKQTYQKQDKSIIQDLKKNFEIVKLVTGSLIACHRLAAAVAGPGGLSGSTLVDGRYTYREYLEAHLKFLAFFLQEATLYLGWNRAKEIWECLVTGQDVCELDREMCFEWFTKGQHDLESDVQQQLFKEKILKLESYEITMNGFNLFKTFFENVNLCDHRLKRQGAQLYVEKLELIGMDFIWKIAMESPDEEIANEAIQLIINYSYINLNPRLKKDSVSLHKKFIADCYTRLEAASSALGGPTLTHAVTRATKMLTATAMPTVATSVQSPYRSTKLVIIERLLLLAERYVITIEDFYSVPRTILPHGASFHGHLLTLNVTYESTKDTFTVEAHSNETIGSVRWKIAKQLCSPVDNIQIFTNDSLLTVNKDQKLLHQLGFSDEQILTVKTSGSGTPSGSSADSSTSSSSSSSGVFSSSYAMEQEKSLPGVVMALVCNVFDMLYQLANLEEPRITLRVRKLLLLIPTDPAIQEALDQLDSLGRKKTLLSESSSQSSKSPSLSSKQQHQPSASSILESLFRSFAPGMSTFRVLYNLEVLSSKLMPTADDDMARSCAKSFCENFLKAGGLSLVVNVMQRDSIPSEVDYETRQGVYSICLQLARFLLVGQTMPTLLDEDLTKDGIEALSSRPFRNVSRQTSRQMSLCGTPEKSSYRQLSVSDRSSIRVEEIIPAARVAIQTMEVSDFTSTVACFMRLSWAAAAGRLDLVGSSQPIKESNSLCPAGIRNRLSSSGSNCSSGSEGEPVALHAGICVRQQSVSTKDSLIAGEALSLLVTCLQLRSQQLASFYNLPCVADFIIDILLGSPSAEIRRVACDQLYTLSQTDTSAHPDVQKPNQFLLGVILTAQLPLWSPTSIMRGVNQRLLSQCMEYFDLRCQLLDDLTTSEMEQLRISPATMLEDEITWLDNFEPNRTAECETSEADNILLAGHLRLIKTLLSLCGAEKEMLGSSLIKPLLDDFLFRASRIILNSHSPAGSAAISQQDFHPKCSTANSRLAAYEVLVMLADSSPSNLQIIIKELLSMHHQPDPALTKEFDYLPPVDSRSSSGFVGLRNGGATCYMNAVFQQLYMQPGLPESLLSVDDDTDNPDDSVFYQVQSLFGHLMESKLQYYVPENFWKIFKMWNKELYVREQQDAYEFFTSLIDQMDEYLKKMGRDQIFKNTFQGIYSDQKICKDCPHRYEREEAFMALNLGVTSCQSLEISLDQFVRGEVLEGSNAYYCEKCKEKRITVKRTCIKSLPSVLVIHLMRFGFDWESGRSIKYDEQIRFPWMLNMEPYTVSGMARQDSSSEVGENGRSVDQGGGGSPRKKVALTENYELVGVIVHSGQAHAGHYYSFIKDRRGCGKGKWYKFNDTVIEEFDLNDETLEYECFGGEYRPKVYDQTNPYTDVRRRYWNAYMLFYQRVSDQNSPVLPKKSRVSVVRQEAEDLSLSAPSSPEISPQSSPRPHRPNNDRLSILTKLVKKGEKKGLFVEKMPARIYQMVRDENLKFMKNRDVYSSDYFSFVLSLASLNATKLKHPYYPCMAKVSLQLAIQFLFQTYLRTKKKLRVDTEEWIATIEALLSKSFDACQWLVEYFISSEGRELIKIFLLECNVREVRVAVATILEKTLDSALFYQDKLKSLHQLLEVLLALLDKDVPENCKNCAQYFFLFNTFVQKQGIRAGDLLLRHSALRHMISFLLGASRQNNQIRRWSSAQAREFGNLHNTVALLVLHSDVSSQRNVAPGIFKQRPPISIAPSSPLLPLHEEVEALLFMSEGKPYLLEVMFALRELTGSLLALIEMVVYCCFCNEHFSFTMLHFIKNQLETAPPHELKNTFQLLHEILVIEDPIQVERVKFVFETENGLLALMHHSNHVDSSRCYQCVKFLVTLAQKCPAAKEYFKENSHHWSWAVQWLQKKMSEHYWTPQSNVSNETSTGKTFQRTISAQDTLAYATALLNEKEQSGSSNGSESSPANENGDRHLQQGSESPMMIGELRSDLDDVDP
Sequence of UniProt P15374 (P15374 whole entry): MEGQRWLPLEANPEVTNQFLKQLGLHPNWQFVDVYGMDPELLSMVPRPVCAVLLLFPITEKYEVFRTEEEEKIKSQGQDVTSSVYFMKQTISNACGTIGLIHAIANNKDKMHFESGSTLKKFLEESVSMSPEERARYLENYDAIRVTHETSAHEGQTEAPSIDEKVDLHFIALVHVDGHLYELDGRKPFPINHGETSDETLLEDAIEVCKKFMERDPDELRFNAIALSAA
Sequence of UniProt Q86UV5 (Q86UV5 whole entry): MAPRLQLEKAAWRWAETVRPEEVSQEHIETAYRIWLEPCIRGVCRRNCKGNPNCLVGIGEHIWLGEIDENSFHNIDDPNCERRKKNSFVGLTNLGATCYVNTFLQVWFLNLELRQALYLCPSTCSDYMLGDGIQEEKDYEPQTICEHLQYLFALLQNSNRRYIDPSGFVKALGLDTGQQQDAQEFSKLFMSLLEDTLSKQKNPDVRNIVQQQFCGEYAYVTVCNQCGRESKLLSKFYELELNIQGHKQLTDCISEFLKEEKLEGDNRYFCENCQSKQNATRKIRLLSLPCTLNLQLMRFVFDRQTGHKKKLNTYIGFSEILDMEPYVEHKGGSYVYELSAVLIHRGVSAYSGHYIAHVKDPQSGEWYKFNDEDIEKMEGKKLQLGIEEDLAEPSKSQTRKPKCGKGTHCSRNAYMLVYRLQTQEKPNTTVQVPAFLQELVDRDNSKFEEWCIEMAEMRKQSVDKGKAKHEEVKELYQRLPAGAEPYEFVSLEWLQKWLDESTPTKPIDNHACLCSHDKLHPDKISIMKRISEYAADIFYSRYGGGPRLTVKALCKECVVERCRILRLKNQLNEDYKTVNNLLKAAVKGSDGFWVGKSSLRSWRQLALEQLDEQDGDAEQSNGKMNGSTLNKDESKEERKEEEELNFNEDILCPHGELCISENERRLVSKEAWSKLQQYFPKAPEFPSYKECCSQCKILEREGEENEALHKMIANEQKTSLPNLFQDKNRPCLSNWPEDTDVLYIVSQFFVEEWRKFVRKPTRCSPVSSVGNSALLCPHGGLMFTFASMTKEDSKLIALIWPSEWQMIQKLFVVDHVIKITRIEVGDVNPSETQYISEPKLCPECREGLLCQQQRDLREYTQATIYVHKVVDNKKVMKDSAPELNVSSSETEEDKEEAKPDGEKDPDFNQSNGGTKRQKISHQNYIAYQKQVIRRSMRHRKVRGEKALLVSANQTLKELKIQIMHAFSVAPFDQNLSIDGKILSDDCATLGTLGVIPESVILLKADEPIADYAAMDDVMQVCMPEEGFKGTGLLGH
Sequence of UniProt Q9NUU6 (Q9NUU6 whole entry): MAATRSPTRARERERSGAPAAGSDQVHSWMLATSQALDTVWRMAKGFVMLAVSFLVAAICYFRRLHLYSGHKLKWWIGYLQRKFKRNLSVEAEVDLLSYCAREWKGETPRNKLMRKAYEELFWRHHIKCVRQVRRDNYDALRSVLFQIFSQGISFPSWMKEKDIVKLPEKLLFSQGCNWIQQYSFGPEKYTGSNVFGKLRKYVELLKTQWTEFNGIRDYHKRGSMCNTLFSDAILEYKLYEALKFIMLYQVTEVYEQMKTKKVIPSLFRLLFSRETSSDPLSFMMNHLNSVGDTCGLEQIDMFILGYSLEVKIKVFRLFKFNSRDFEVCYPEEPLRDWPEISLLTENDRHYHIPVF
Sequence of UniProt Q9UGI0 (Q9UGI0 whole entry): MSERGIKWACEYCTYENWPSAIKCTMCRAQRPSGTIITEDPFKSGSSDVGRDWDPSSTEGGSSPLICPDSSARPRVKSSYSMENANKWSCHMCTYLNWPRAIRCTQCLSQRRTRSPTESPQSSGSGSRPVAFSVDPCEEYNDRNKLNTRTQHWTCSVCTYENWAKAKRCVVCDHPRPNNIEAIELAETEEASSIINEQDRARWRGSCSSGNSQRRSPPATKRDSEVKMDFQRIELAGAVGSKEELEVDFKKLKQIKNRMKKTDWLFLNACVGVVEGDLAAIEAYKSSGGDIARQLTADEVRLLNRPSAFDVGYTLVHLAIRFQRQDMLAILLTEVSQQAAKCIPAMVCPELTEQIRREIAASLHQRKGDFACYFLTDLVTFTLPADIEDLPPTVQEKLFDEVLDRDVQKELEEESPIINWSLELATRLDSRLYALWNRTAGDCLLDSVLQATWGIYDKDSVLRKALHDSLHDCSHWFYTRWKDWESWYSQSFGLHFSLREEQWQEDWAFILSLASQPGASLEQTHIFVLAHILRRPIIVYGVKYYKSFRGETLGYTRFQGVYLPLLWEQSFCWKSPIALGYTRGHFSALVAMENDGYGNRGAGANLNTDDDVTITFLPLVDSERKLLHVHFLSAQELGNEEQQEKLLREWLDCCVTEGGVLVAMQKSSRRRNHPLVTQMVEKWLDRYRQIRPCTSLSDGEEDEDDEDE

Target	log2 ratio of Biotin-Ahx-Ub-VS probe labelling
USP48 (UniProt Q86UV5)	-0.22
UniProt Q9UGI0	-0.149
FAM105A (UniProt Q9NUU6)	-0.739
UniProt Q5T2D3	-0.924
USP24 (UniProt Q9UPU5)	-0.396
UCHL3 (UniProt P15374)	0.027
ATXN3 (UniProt P54252)	-0.301
USP14 (UniProt P54578)	-0.184
